Key:
[1] = test system: Botulinum neurotoxin type F light chain protease (Clostridium botulinum); experiment: Botulinum neurotoxin type F light chain protease inhibition, multiplex microsphere flow cytometry, validation set (AID 588459); details: multiplex microsphere protease substrate cleavage assay, at 10 µM, stronger effect = higher value
[2] = biological target: Botulinum neurotoxin type A (Clostridium botulinum) (UniProt P0DPI0); experiment: BoNT/A light chain protease inhibitors, biochemical, multiplex microsphere flow cytometry, validation set (AID 588460); details: at 10 µM, stronger effect = higher value
Chain of Botulinum neurotoxin type A (Clostridium botulinum) (P0DPI0 whole entry, looked up): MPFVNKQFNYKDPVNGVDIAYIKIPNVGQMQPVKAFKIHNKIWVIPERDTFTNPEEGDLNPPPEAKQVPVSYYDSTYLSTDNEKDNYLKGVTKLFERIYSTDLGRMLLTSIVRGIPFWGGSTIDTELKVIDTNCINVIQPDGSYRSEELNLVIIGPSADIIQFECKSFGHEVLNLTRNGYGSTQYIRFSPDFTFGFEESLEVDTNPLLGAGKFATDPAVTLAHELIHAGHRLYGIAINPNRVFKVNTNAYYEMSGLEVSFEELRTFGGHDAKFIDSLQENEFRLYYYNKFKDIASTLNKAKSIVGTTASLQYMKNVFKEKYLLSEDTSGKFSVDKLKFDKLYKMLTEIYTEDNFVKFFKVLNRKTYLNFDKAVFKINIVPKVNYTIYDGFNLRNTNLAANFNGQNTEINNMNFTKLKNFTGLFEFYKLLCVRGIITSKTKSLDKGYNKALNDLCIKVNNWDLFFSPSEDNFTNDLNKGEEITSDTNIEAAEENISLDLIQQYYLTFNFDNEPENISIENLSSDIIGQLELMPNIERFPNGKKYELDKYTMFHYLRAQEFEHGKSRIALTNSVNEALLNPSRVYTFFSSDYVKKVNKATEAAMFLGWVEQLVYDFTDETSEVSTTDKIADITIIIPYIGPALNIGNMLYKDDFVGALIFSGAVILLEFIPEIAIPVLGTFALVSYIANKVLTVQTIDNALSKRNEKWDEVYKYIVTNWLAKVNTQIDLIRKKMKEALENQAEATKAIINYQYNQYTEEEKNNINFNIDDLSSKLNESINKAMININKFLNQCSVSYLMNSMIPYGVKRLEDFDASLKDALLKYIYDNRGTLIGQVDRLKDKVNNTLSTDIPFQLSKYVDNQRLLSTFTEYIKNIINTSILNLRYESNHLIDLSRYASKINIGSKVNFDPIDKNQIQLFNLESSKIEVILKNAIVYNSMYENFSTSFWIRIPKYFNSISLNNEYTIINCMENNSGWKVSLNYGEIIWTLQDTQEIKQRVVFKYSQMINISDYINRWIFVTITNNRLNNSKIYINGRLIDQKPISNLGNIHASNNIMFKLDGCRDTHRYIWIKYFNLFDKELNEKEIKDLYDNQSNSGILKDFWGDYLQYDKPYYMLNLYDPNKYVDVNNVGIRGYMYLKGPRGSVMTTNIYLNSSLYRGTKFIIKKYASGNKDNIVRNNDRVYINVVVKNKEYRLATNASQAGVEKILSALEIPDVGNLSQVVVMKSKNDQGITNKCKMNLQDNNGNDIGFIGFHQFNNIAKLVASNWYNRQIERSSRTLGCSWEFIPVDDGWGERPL

[3] = biological target: Lethal factor (Bacillus anthracis) (UniProt P15917); experiment: Lethal factor protease inhibitors, Bacillus anthracis, multiplex microsphere cleavage assay, validation set (AID 588461); details: flow cytometry, at 10 µM, stronger effect = higher value
Chain of Lethal factor (Bacillus anthracis) (P15917 whole entry, looked up): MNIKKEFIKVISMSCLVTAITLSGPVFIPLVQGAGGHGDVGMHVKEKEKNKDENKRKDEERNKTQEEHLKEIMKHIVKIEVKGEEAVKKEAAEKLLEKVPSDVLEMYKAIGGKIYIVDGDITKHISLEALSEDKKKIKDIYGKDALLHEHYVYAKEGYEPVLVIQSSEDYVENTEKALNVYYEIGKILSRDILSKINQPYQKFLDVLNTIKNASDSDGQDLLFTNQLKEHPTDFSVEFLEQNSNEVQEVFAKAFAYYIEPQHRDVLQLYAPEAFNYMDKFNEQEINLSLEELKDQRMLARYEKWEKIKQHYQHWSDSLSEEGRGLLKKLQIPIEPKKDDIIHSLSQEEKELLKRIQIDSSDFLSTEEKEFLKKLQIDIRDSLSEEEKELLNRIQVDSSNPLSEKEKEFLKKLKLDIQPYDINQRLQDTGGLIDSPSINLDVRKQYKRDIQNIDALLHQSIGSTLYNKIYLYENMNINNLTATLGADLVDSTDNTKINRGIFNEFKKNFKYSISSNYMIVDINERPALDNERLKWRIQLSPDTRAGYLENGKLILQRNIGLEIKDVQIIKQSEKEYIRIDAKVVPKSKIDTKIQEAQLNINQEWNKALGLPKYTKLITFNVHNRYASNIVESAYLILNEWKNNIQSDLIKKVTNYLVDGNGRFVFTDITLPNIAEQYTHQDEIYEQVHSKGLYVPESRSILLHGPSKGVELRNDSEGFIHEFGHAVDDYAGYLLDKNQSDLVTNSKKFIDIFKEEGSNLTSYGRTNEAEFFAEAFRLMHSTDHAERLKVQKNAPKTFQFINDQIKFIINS

Measured: inhibition

CC12CCC(C(=O)N3CCCCC3)([C@H](Br)C1=O)C2(C)C (stereo not given in full)
inactive: [1] -3.4% | [2] -1.3% | [3] 0.1%

C=C(C)COc1ccc(-c2n[nH]c(C)c2-c2ccc(OC)cc2)c(O)c1
inactive: [1] -1.3% | [2] -0.9% | [3] 5.2%

COc1ccc2c(c1)[N+](C)(C)C(C)(C)C=C2C
inactive: [1] -0.4% | [2] 0.1% | [3] 1.6%

Cc1nc2ccccc2n1CC(O)Cn1c2ccccc2c2ccccc21 (stereo not given)
inactive: [1] 2.9% | [2] -0.1% | [3] -0.7%

C=CCNc1nc2c(c(=O)n(C)c(=O)n2C)n1CC(=C)C
inactive: [1] 3.1% | [2] 0.5% | [3] -0.3%

CC(=O)c1cn(C)c(=O)[nH]c1=O
inactive: [1] 2.9% | [2] 1.3% | [3] -0.5%

C=CCc1ccc(OCC(O)COc2ccc(CC=C)cc2OC)c(OC)c1
inactive: [1] 5.2% | [2] -0.2% | [3] -6.2%

NC(=O)c1ccccc1O
inactive: [1] -3.5% | [2] -1.1% | [3] 2.5%

Clc1ccc2c(c1)[C@H]1OCC[C@H]1[C@@H](c1ccco1)N2
inactive: [1] 0.3% | [2] -0.7% | [3] -4.1%

Cc1ccc2[nH]c(=O)c(Cc3ccccc3)c(O)c2c1
inactive: [1] 0.6% | [2] -0.4% | [3] 2.6%

COc1cc(-c2cccs2)cc(=O)c2c(C)oc(C)c12
inactive: [1] 1.4% | [2] 2.1% | [3] -4%

O=C1OC(c2ccc(O)cc2)(c2ccc(O)cc2)c2ccccc21
inactive: [1] -0.3% | [2] -0.8% | [3] -3.6%

Cc1nnc(NS(=O)(=O)c2ccc(N)cc2)s1
inactive: [1] 2.8% | [2] -1.1% | [3] -2.8%

Cc1cn([C@H]2C=C[C@@H](CO)O2)c(=O)[nH]c1=O
inactive: [1] -1.8% | [2] -2.2% | [3] -0.8%

Cc1cc(-c2ccccc2)nnc1NCCN1CCOCC1
inactive: [1] -0.7% | [2] -0.4% | [3] -2.3%

CC(C)c1ccccc1OCCNC(=S)NC(=O)c1cccnc1
inactive: [1] 4.3% | [2] 1.6% | [3] 2.6%

CCOC(=O)c1c(C)oc2cc(Br)c(OC(C)C(=O)OCC)cc12 (stereo not given)
inactive: [1] -0.6% | [2] 0.5% | [3] -2.8%

CCCC(=O)O[C@]1(C(=O)CCl)[C@@H](C)C[C@H]2[C@@H]3CCC4=CC(=O)C=C[C@]4(C)[C@@]3(F)C(=O)C[C@@]21C
inactive: [1] 0.9% | [2] -0.6% | [3] 1%

CN/C(=C/[N+](=O)[O-])NCCSCc1ccc(CN(C)C)o1
inactive: [1] 0.1% | [2] 0.1% | [3] -7.4%

C[C@H]1C[C@@H]2[C@H]([C@@H](O)C[C@@]3(C)[C@H]2CC[C@]3(O)C(=O)CO)[C@@]2(C)C=CC(=O)C=C12
inactive: [1] -2.2% | [2] 0.7% | [3] -0.7%

CC(=O)OCC(=O)[C@@]1(O)CC[C@H]2[C@@H]3CCC4=CC(=O)CC[C@]4(C)[C@H]3[C@@H](O)C[C@@]21C
inactive: [1] -3.3% | [2] -3.5% | [3] -5.1%

COc1ccc(C(=O)N2c3cc4c(cc3C(C)=CC2(C)C)OCO4)cc1
inactive: [1] 3.7% | [2] 0% | [3] 4%

COc1ccccc1/C=C/C(=O)OCCN1CCOCC1
inactive: [1] 3% | [2] -2.1% | [3] -6.7%

CCOc1ccc(C(=O)Nc2ccc(N3CCN(C(C)=O)CC3)cc2)cc1[N+](=O)[O-]
inactive: [1] 1.6% | [2] 0% | [3] 0.9%

COc1ccc(-c2nnc(-c3cc4c(ccc5ccccc54)oc3=O)o2)cc1
inactive: [1] -0.8% | [2] 0.4% | [3] -1.7%
